The values below come from PubChem BioAssay.

The nature of assay [1]: antimalarial activity against Dd2 strain (AID 2302;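 active means growth inhibition above 50% at the single 2 µM test dose, taken to imply half-maximal potency below 2 µM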;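 further: 0% = DMSO untreated growth and 100% = chloroquine plus artemisinin killed control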). To be noted: P. falciparum Dd2 in RBCs, LDH growth readout, 72 h; at 2 µM; active compounds read high.
A short description of assay [2]: HepG2 cytotoxicity, primary screen, cytotoxicity control for P. falciparum antimalarial project, cell-based, ATP luminescence (AID 2303;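 active means inhibition above 50%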;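 further: 0% = DMSO wells and 100% = digitonin-killed cells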). The settings on record: HepG2 viability, 24-48 h, at 10 µM, active compounds read high.
Assay [3] deals with L-lactate dehydrogenase (Plasmodium falciparum (isolate CDC / Honduras)) (UniProt Q27743). As to the kind of experiment: PfLDH activity inhibition – cell lysate, 3D7 strain, counter-screen for P. falciparum growth inhibition project (AID 2304).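 Further: 0% = vehicle and 100% = reference inhibitor.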 The settings on record: P. falciparum 3D7 crude extract, LDH APAD/NBT absorbance; at 2 µM; active compounds read high. Background: Counterscreens check selectivity or assay interference.

The nature of assay [4]: inhibition of 3D7 malaria parasite growth – strain 3D7 (AID 2306).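 Further: 0% = DMSO wells and 100% = chloroquine plus artemisinin control wells.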 The settings on record: P. falciparum 3D7 erythrocytic growth, LDH absorbance, 72 h; at 2 µM; active compounds read high.
Assay [5] concerns the target Calcium-dependent protein kinase 1 (Plasmodium falciparum (isolate 3D7)) (UniProt P62344). In words: PfCDPK1 kinase inhibitors, biochemical, TCAMS library (AID 1159585; cut-off not given, nearly all actives have IC50 up to about 0.98 µM;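 further: inhibitors leave more ATP so luminescence rises with inhibition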). To be noted: recombinant PfCDPK1, Kinase-Glo ATP depletion luminescence. (In general: Kinase-Glo reads ATP consumption through a luciferase reaction.)
Assay [6] deals with Plasmodium falciparum protein kinase 6 (PK6, PF3D7_1337100) (UniProt Q8IDW1). As to the kind of experiment: PfPK6 kinase inhibitors, biochemical, TCAMS library (AID 1159586). To be noted: recombinant PfPK6, Kinase-Glo ATP depletion luminescence.
The target of assay [7] is Protein kinase 7 (PK7), Plasmodium falciparum 3D7 (PF3D7_0213400) (UniProt Q7YTF7). As to the kind of experiment: inhibition of Plasmodium PK7 catalytic activity – biochemical, TCAMS antimalarial set, Kinase-Glo luminescence (AID 1159587). To be noted: recombinant PfPK7, Kinase-Glo ATP depletion luminescence.
Assay [8] has as its target Calcium-dependent protein kinase 4 (Plasmodium falciparum (isolate 3D7)) (UniProt Q8IBS5). As to the kind of experiment: PfCDPK4 kinase inhibitors, biochemical, TCAMS library (AID 1159588; cut-off not given, nearly all actives have IC50 up to about 0.91 µM). The settings on record: recombinant PfCDPK4, Kinase-Glo ATP depletion luminescence.

A number with no mark means an inactive call. For some of these results: Potency and affinity values are given separately. Calls of active or inactive are those of the source. Unless noted, how the calls were made is not given here.

Sequence of Calcium-dependent protein kinase 4 (Plasmodium falciparum (isolate 3D7)) (Q8IBS5 whole entry, looked up): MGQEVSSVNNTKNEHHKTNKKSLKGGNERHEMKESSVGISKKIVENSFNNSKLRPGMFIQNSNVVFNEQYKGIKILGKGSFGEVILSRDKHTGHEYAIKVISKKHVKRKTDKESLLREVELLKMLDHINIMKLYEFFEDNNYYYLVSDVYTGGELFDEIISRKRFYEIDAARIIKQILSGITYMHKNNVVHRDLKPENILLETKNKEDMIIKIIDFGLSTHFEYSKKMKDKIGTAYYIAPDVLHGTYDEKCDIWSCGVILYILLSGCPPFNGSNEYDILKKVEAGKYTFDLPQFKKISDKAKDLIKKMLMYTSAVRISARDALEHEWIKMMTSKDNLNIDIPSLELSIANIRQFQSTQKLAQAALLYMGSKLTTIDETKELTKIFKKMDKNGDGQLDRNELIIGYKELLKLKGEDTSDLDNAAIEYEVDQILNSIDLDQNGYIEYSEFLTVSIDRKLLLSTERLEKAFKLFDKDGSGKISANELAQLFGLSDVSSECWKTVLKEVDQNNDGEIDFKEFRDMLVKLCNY
Sequence of Plasmodium falciparum protein kinase 6 (PK6, PF3D7_1337100) (Q8IDW1 1-305): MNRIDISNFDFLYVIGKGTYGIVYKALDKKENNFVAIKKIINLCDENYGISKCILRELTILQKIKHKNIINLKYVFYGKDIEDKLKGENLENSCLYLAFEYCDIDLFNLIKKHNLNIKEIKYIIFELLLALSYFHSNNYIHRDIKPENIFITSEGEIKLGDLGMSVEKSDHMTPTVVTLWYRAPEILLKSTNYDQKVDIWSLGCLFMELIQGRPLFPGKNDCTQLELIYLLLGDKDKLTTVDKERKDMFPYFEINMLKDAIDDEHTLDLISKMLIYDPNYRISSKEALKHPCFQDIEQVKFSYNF
Sequence of L-lactate dehydrogenase (Plasmodium falciparum (isolate CDC / Honduras)) (Q27743 whole entry, looked up): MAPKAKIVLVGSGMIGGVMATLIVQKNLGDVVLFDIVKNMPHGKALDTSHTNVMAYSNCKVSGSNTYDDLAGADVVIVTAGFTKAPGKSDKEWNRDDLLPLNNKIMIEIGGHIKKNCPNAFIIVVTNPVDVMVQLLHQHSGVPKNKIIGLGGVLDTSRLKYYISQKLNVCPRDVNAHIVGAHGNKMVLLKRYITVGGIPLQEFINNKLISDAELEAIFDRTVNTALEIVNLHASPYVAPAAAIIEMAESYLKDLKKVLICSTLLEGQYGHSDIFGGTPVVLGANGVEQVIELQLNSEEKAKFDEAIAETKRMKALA
Sequence of Protein kinase 7 (PK7), Plasmodium falciparum 3D7 (PF3D7_0213400) (Q7YTF7 1-343): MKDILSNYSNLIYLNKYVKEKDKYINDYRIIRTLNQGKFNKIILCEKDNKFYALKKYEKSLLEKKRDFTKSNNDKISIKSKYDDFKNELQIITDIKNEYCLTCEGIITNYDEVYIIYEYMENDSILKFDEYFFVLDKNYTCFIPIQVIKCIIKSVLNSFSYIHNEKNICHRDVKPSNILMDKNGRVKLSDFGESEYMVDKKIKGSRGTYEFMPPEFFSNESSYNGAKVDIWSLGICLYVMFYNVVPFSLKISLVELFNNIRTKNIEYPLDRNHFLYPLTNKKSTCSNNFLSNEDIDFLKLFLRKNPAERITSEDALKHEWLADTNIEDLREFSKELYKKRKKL
Sequence of Calcium-dependent protein kinase 1 (Plasmodium falciparum (isolate 3D7)) (P62344 whole entry, looked up): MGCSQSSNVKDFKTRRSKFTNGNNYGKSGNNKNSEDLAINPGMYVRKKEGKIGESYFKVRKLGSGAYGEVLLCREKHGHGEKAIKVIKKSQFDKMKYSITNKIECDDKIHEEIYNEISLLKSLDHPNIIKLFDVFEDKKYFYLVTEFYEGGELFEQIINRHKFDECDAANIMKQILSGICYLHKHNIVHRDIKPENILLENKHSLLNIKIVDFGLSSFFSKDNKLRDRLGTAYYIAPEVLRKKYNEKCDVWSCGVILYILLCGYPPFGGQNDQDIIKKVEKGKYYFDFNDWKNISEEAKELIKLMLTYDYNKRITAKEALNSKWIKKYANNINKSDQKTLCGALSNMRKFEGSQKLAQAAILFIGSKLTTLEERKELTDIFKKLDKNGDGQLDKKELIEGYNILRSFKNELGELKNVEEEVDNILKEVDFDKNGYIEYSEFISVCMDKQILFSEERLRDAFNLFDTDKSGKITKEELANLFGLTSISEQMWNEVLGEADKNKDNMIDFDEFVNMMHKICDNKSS

In general, inhibition refers to the change of the read-out against control, counted positive when it falls. Turning to `OC1(c2ccccc2)CCN(Cc2cccc(-c3c[nH]c4nc(NC5CCCC5)ncc34)c2)C1` (stereo not given), the growth inhibition in assay [1] is 31%; in assay [4], 92% (active). In addition, the inhibition is 42% in assay [2] and -1% in assay [3]. The outcome in assay [5], in assay [6], in assay [7] and in assay [8] was inactive.

Consider `COc1ccc(CNC2CCN(C)CC2)cc1-c1ccc(S(=O)(=O)NCCc2ccccn2)s1`, for which the growth inhibition was 12% in assay [1] and 100% (active) in assay [4]. For the same molecule, the values for the inhibition in assay [2] and in assay [3] were 6% and 3%, respectively. The result in assay [5], in assay [6], in assay [7] and in assay [8] was inactive.

Turning to `CCn1c(-c2nonc2N)nc2c(C#CC(C)(C)O)ncc(OCCNCCc3ccc(OC)cc3)c21`, the growth inhibition in assay [1] is 44%; in assay [4], 91% (active). For the same molecule, the results for the inhibition in assay [2] and in assay [3] were 4% and -7%, respectively. The outcome in assay [5], in assay [6], in assay [7] and in assay [8] was inactive.

`OCCOCCNCc1cccc(C#Cc2cc3ncnc(Nc4ccc(OCc5cccc(F)c5)c(Cl)c4)c3s2)n1`: the values for the growth inhibition in assay [1] and in assay [4] were 46% and 96% (active), respectively. Besides, the inhibition in assay [2] was 35%; in assay [3], 0%. Moreover, the result in assay [5], in assay [6], in assay [7] and in assay [8] was inactive.

For the molecule `Cc1ccccc1CNc1noc(-c2sccc2Br)n1`, the growth inhibition was 88% (active) in assay [1] and 99% (active) in assay [4]. For the same molecule, the inhibition in assay [2] was -2%; in assay [3], -3%. Moreover, the result in assay [5], in assay [6], in assay [7] and in assay [8] was inactive.

Take `COc1ccc(O)c(C(=O)c2cc(C(=O)NCCc3ccccc3)c(=O)n(CCc3ccccc3)c2)c1`: the growth inhibition is 18% in assay [1] and 97% (active) in assay [4]. The figures for the inhibition in assay [2] and in assay [3] were 11% and -2%, respectively. Moreover, the outcome in assay [5], in assay [6], in assay [7] and in assay [8] was inactive.

Consider `Cc1cccc(Nc2nccc(NCC(O)c3ccc(C(F)(F)F)cc3)n2)c1` (stereo not given), for which the values for the growth inhibition in assay [1] and in assay [4] were 54% (active) and 101% (active), respectively. The inhibition in assay [2] was 11%; in assay [3], 0%. Besides, the result in assay [5], in assay [6], in assay [7] and in assay [8] was inactive.

With `CCCCOc1cc2[nH]cc(C(=O)OCC)c(=O)c2cc1OCCCC`, the growth inhibition is 96% (active) in assay [1] and 97% (active) in assay [4]. Besides, the inhibition was -9% in assay [2] and -2% in assay [3]. For the same molecule, the outcome in assay [5], in assay [6], in assay [7] and in assay [8] was inactive.

As to `CCCN(CC1CC1)c1ncc(-c2cccc(CNCc3ccccc3O)c2)cn1`, the growth inhibition in assay [1] was 98% (active); in assay [4], 97% (active). In addition, the inhibition was 15% in assay [2] and -8% in assay [3]. Also, the result in assay [5], in assay [6], in assay [7] and in assay [8] was inactive.

Consider `N#Cc1ccc(OCCN(Cc2ccccc2C(F)(F)F)c2ccc(C#N)c(C(F)(F)F)c2)cc1`, for which the growth inhibition in assay [1] is 84% (active); in assay [4] it was 101% (active). Further, the inhibition in assay [2] is 69% (active); in assay [3], 1%. The outcome in assay [5], in assay [6], in assay [7] and in assay [8] was inactive.

For `Cc1cc(N[C@@H](Cc2ccccc2)C(=O)NCc2cccc(F)c2)nc(NCCOc2ccccc2)n1`, the growth inhibition in assay [1] was 7%; in assay [4] it was 97% (active). In addition, the inhibition was 0% in assay [2] and -3% in assay [3]. Besides, the result in assay [5], in assay [6], in assay [7] and in assay [8] was inactive.

As to `c1ccc(CSC2=NNC(c3ccccn3)S2)cc1` (stereo not given), the growth inhibition was 65% (active) in assay [1] and 80% (active) in assay [4]. Also, the values for the inhibition in assay [2] and in assay [3] were 6% and 0%, respectively. Further, the outcome in assay [5], in assay [6], in assay [7] and in assay [8] was inactive.

As to `CC(C#N)Cc1ccc(-c2cnc(N)c3cc(-c4ccnc(N)n4)ccc23)cc1` (stereo not given), the figures for the growth inhibition in assay [1] and in assay [4] were 62% (active) and 96% (active), respectively. Moreover, the inhibition in assay [2] was 56% (active); in assay [3] it was 0%. Further, the result in assay [5], in assay [6], in assay [7] and in assay [8] was inactive.

Turning to `O=C(NC1CC1)c1ccc(N2CCCC(COc3ccc4c(c3)CCCC4)C2)nc1` (stereo not given), the growth inhibition was 65% (active) in assay [1] and 85% (active) in assay [4]. Also, the inhibition in assay [2] and in assay [3] was -5% each time. Besides, the result in assay [5], in assay [6], in assay [7] and in assay [8] was inactive.

Regarding `CCOc1ncccc1CN1CCC(N2CCc3cc(NC(=O)c4ccco4)ccc32)C1` (stereo not given), the results for the growth inhibition in assay [1] and in assay [4] were 94% (active) and 90% (active), respectively. For the same molecule, the inhibition in assay [2] was 3%; in assay [3], 1%. The outcome in assay [5], in assay [6], in assay [7] and in assay [8] was inactive.

As to `O=C(Nc1ccc2c(c1)CCCN2S(=O)(=O)c1cccs1)c1cc([N+](=O)[O-])ccc1Cl`, the figures for the growth inhibition in assay [1] and in assay [4] were 95% (active) and 93% (active), respectively. Also, the figures for the inhibition in assay [2] and in assay [3] were 29% and 3%, respectively. Besides, the outcome in assay [5], in assay [6], in assay [7] and in assay [8] was inactive.

With `COc1cc(NC(=O)/C=C/c2cccc3cc[nH]c23)ccc1OCCN(C(C)C)C(C)C`, the growth inhibition in assay [1] is 51% (active); in assay [4], 99% (active). Besides, the results for the inhibition in assay [2] and in assay [3] were 11% and 5%, respectively. For the same molecule, the outcome in assay [5], in assay [6], in assay [7] and in assay [8] was inactive.

As to `Cc1cc(NC(=O)c2cccs2)ccc1OC1CCN(Cc2ccc(F)cc2)CC1`, the growth inhibition is 92% (active) in assay [1] and 94% (active) in assay [4]. Besides, the inhibition in assay [2] is 7%; in assay [3], -1%. Besides, the outcome in assay [5], in assay [6], in assay [7] and in assay [8] was inactive.

Consider `COc1ccc(CN2CCCN(Cc3cccc(C(=O)Nc4ccc(C)c(F)c4)c3)CC2)cc1`, for which the growth inhibition was 10% in assay [1] and 83% (active) in assay [4]. Further, the results for the inhibition in assay [2] and in assay [3] were 49% and -3%, respectively. For the same molecule, the outcome in assay [5], in assay [6], in assay [7] and in assay [8] was inactive.

For the molecule `CCCCCCCNc1cc(C)nc2ccc(OC)cc12`, the growth inhibition in assay [1] is 100% (active); in assay [4], 101% (active). The inhibition in assay [2] was 30%; in assay [3], -2%. Further, the outcome in assay [5], in assay [6], in assay [7] and in assay [8] was inactive.
